122 sequences from the supplement of paper PMC4466236 can be followed below.

Over roughly 33,000 sequences, “E-score (dimensionless, -0.5 to 0.5)” has its median near -0.058; the highest 2% begin near 0.35. Many of the other results were omitted from the sample, so the highest values are more common in it than they were.

The subject of the assay is MvaT. Briefly: PBM 8-mer E-score (mean of HK and ME arrays) (E-score (dimensionless, -0.5 to 0.5)); higher = stronger relative binding preference. The gist of the method:
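Full-length P. aeruginosa MvaT, with glutathione S-transferase fused to its N-terminus (cloned into pTH6838 by isothermal assembly), was tested by protein binding microarray using a previously described protocol. Two universal double-stranded 60-mer arrays (ME and HK) were used, each with a constant 25-mer primer region and a variable 35-mer region covering all 8-mers. The rank-based 8-mer E-score (-0.5 to 0.5) is the mean of the two arrays, parsed with a custom Python script.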
Turning to TGCGTCAA, the “PBM 8-mer E-score” value was determined as -0.0324.

CTGTATTC: the “PBM 8-mer E-score” value is 0.0463.

Consider ACACATAA, for which the “PBM 8-mer E-score” value was determined as 0.273.

As for TTAAATAA, the “PBM 8-mer E-score” value was determined as 0.445.

For the sequence AAAGTTAC, the “PBM 8-mer E-score” value was 0.212.

As to AGATATCC, the “PBM 8-mer E-score” value is -0.0391.

Take GAAAGTGA: the “PBM 8-mer E-score” value stood at 0.135.

Regarding CGGAGAGA, the “PBM 8-mer E-score” value stood at -0.145.

Regarding CTTGGACA, the “PBM 8-mer E-score” value is -0.17.

Consider AGGGGCGA, for which the “PBM 8-mer E-score” value is -0.155.

Regarding AGGAACCT, the “PBM 8-mer E-score” value was -0.139.

Regarding CTGCAGCC, the “PBM 8-mer E-score” value was -0.148.

For the sequence AGTAATAG, the “PBM 8-mer E-score” value was determined as 0.213.

GGTCGAAC: the “PBM 8-mer E-score” value worked out at -0.0987.

On to GAGCACGA, for which the “PBM 8-mer E-score” value was found to be -0.273.

With GGTTATAC, the “PBM 8-mer E-score” value was 0.0501.

Regarding CGTTAATC, the “PBM 8-mer E-score” value came out at 0.127.

For the sequence CTCTAAAA, the “PBM 8-mer E-score” value is 0.0251.

On to AATATCCC, for which the “PBM 8-mer E-score” value was 0.174.

Take GTTTATTA: the “PBM 8-mer E-score” value was 0.407.

Consider CAAGCGTG, for which the “PBM 8-mer E-score” value was found to be -0.266.

For the sequence CATTACGA, the “PBM 8-mer E-score” value turned out to be 0.0396.

Take CATATAGC: the “PBM 8-mer E-score” value stood at 0.0736.

Regarding AAGTTTAG, the “PBM 8-mer E-score” value is 0.288.

For AAATATAC, the “PBM 8-mer E-score” value is 0.333.

As to GTAATGAA, the “PBM 8-mer E-score” value was 0.00633.

Take ACATAAAT: the “PBM 8-mer E-score” value came out at 0.301.

CTCCCTAC: the “PBM 8-mer E-score” value was -0.109.

As for AAATACTA, the “PBM 8-mer E-score” value was determined as 0.383.

For GATTAATA, the “PBM 8-mer E-score” value was found to be 0.446.

Turning to AGGTATAA, the “PBM 8-mer E-score” value is 0.291.

GCACTTCA: the “PBM 8-mer E-score” value is -0.102.

With AATATTTG, the “PBM 8-mer E-score” value was 0.349.

On to ATACTATA, for which the “PBM 8-mer E-score” value was found to be 0.377.

For the sequence AGTTATGA, the “PBM 8-mer E-score” value was found to be 0.319.

In the case of AGAAGTTA, the “PBM 8-mer E-score” value was 0.279.

Regarding TATATCAA, the “PBM 8-mer E-score” value is 0.352.

Take AACTATAC: the “PBM 8-mer E-score” value was found to be 0.227.

Take CTAAAAAG: the “PBM 8-mer E-score” value was 0.00374.

With TGAAATAA, the “PBM 8-mer E-score” value is 0.314.

Turning to CCCCAAAA, the “PBM 8-mer E-score” value turned out to be -0.131.

With CACTTATC, the “PBM 8-mer E-score” value is 0.14.

Regarding TAACAGGA, the “PBM 8-mer E-score” value is 0.223.

For ACATTAAC, the “PBM 8-mer E-score” value came to 0.345.

With ACTAATAA, the “PBM 8-mer E-score” value was 0.399.

For ATATAGAT, the “PBM 8-mer E-score” value came to 0.35.

Regarding ATTAAATG, the “PBM 8-mer E-score” value is 0.373.

In the case of ACAATAAC, the “PBM 8-mer E-score” value worked out at 0.324.

ATAAAATC: the “PBM 8-mer E-score” value was 0.193.

As to CAATTAGA, the “PBM 8-mer E-score” value is 0.202.

Take GACGCGCA: the “PBM 8-mer E-score” value was -0.188.

As to ATCAGGCG, the “PBM 8-mer E-score” value was found to be -0.0225.

ATATACGC: the “PBM 8-mer E-score” value was 0.291.

ATTATTCC: the “PBM 8-mer E-score” value is 0.341.

With CGTAATCA, the “PBM 8-mer E-score” value came to 0.0215.

For ACAGGTTG, the “PBM 8-mer E-score” value turned out to be -0.21.

In the case of CATGAGAA, the “PBM 8-mer E-score” value worked out at -0.0314.

Turning to TATTTCCA, the “PBM 8-mer E-score” value was determined as 0.312.

As to CTAATATA, the “PBM 8-mer E-score” value was found to be 0.434.

Turning to CGTATAAC, the “PBM 8-mer E-score” value was 0.113.

For the sequence AGTAGAGA, the “PBM 8-mer E-score” value was 0.0385.

On to AAAAGTGA, for which the “PBM 8-mer E-score” value is 0.0292.

For ACACCTCC, the “PBM 8-mer E-score” value was -0.0337.

Turning to AAACTTAT, the “PBM 8-mer E-score” value was determined as 0.381.

In the case of AAAGTTTA, the “PBM 8-mer E-score” value worked out at 0.353.

As to AATTATAC, the “PBM 8-mer E-score” value is 0.342.

Take GAATATCC: the “PBM 8-mer E-score” value was 0.0901.

Take CGGTAAAC: the “PBM 8-mer E-score” value is 0.0615.

Take TATTAGGA: the “PBM 8-mer E-score” value stood at 0.247.

In the case of CAACACCA, the “PBM 8-mer E-score” value turned out to be 0.0286.

With GAGATATC, the “PBM 8-mer E-score” value was determined as 0.163.

AACTTATC: the “PBM 8-mer E-score” value is 0.351.

As for ACTTATAG, the “PBM 8-mer E-score” value came to 0.251.

For the sequence GAGAGGCC, the “PBM 8-mer E-score” value is -0.32.

As to ACTTGCAA, the “PBM 8-mer E-score” value was 0.123.

For ACATAATA, the “PBM 8-mer E-score” value stood at 0.401.

On to CCAAACAC, for which the “PBM 8-mer E-score” value turned out to be 0.111.

Regarding AATGGGAT, the “PBM 8-mer E-score” value stood at 0.138.

ATGGGTAC: the “PBM 8-mer E-score” value is -0.0802.

As for GTTTTCAA, the “PBM 8-mer E-score” value is 0.148.

As for CAACTTTA, the “PBM 8-mer E-score” value is 0.297.

With CGTTCCAA, the “PBM 8-mer E-score” value is 0.0493.

Regarding AGCACAGG, the “PBM 8-mer E-score” value is -0.197.

For the sequence CGCACACG, the “PBM 8-mer E-score” value stood at -0.149.

Consider ACTAATTC, for which the “PBM 8-mer E-score” value is 0.227.

Turning to CAATAATC, the “PBM 8-mer E-score” value is 0.19.

Turning to CGGGAAAG, the “PBM 8-mer E-score” value is -0.177.

Consider GAGTTAGC, for which the “PBM 8-mer E-score” value was determined as -0.00613.

As for GATTTACA, the “PBM 8-mer E-score” value is 0.072.

Take CATAGGAG: the “PBM 8-mer E-score” value was 0.0253.

With GATTATGA, the “PBM 8-mer E-score” value was 0.0705.

For the sequence CCTATAAG, the “PBM 8-mer E-score” value was 0.0158.

As for AAATCAGT, the “PBM 8-mer E-score” value was 0.111.

CGTGAGAA: the “PBM 8-mer E-score” value is 0.0476.

Turning to ACATAATC, the “PBM 8-mer E-score” value is 0.222.

As to ACTGTAAA, the “PBM 8-mer E-score” value is 0.266.

On to CTAACTAA, for which the “PBM 8-mer E-score” value was determined as 0.286.

In the case of AAGGGGTA, the “PBM 8-mer E-score” value stood at -0.15.

As for AATAACAA, the “PBM 8-mer E-score” value is 0.38.

Consider AGCAAGAG, for which the “PBM 8-mer E-score” value is -0.0917.

Regarding CTAAAATA, the “PBM 8-mer E-score” value was found to be 0.353.

Regarding TAAGCCTA, the “PBM 8-mer E-score” value was -0.0915.

Turning to CCCGTGCG, the “PBM 8-mer E-score” value was -0.273.

Turning to AAGTACTC, the “PBM 8-mer E-score” value is 0.137.

For AGAGATGC, the “PBM 8-mer E-score” value came to -0.101.

As for ATTCGGTG, the “PBM 8-mer E-score” value was determined as -0.00558.

With AAGTTCAA, the “PBM 8-mer E-score” value came out at 0.398.

Take CGGAGTTC: the “PBM 8-mer E-score” value was -0.106.

Take AATGTAAC: the “PBM 8-mer E-score” value is 0.267.

Turning to GACCGCTA, the “PBM 8-mer E-score” value turned out to be -0.115.

For CGGTAAGC, the “PBM 8-mer E-score” value is -0.0976.

Regarding CTGTCCTA, the “PBM 8-mer E-score” value was -0.112.

Consider AAAGTTAA, for which the “PBM 8-mer E-score” value is 0.353.

Consider AATATACT, for which the “PBM 8-mer E-score” value was determined as 0.421.

As to ACACCCCC, the “PBM 8-mer E-score” value was -0.251.

For the sequence ATCATAAT, the “PBM 8-mer E-score” value is 0.245.

GAAAACAC: the “PBM 8-mer E-score” value was 0.0574.

For AAAAAAGG, the “PBM 8-mer E-score” value is 0.0491.

Take GATACAAA: the “PBM 8-mer E-score” value worked out at 0.247.

Take CGCAGTCC: the “PBM 8-mer E-score” value worked out at -0.172.

Consider CTTAACTA, for which the “PBM 8-mer E-score” value worked out at 0.305.

For CATTTAAG, the “PBM 8-mer E-score” value came to 0.287.
